High-throughput results: PubChem, several laboratories
Sampled rows, rich in hits. Any-hit rate of the full collection: about 32%.
CYP2C19 inh = inhibitors of human CYP2C19. inhibition, % at 5 µM. AID 778. actives 21% (n = 96,000). CYP2C19 Supersomes, luciferin-H EGE luminescence, 30 min;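 active = CYP2C19 inhibition above a set limit at 5 µM in the primary screen, cut at about 50% in these data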;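 note: plate controls were negative control wells for no effect and 2.5 mM tranylcypromine positive control for full effect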
Target sequence (P33261 whole entry, looked up): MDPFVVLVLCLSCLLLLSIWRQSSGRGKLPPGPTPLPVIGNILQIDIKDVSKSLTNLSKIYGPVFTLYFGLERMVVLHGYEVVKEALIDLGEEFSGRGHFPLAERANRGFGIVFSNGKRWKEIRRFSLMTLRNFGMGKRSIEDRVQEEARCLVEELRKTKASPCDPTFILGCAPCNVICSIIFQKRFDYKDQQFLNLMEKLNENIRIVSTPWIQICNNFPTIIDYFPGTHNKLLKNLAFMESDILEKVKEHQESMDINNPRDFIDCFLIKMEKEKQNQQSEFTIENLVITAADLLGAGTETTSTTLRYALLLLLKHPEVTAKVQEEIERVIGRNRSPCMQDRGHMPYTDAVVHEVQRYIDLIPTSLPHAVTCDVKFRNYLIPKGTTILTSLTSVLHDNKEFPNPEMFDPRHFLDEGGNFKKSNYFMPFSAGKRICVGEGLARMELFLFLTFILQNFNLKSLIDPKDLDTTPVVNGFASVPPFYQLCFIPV
CYP2C9 inhib = human CYP2C9 inhibition | actives 20% (n = 96,000) | P11712 | AID 777 | inhibition, % at 5 µM | CYP2C9 Supersomes, luciferin-H conversion, luminescence;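 active = blocking of liver enzyme CYP2C9 beyond about 50% at 5 µM, limit read from the data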
CYP2C9 act = increases human cytochrome P450 2C9 activity; P11712; AID 1024; recombinant CYP2C9, luciferin-H conversion, luminescence; active compounds read high; factor 1 = untreated enzyme, 0 = blocked; actives 1.4% (n = 96,000); activation factor at 5 µM;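 active = activation factor of 2 or more for CYP2C9 at a 5 µM dose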;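 note: 0 = sulfaphenazole-blocked wells and 1 = vehicle-only wells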
PostGolgi yeast = growth inhibition of a yeast mutant, post-Golgi transport screen; inhibition, % at 10 µM; actives 0.9% (n = 98,000); post-Golgi transport phenotypic cell assay;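 note: yeast cells grown in 1536-well plates; yeast grown about 18 h at 30C before absorbance read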
PostGolgi ctrl = yeast control strain growth, post-Golgi counter-screen; efflux-deficient yeast background strain, growth absorbance A615, 16 h; inhibition, % at 10 µM; AID 738; actives 5% (n = 98,000)
CYP2C19 activ = cytochrome P450 2C19 (human) activation; recombinant CYP2C19, luciferin-H EGE luminescence; active compounds read high; 0 = fully inhibited enzyme, 1 = untreated enzyme; activation factor at 5 µM; 96,000 tested, under 10 active; AID 1025;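 active = activation factor of at least 2 at 5 µM in the primary screen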;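 note: 0 = wells with 2.5 mM tranylcypromine and 1 = vehicle-only wells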
* marks the source's active call; other numbers are inactive results; · = no result given. Cut-off read from the data, not from the text of the source, unless noted: active = inhibition above about 30%; inactive = the rest.

SMILES	CYP2C19 inh	CYP2C9 inhib	CYP2C9 act	PostGolgi yeast	PostGolgi ctrl	CYP2C19 activ
Cn1c(=O)[nH]c(=O)c2c1nc(N1CCN(Cc3ccccc3)CC1)n2CCCc1ccccc1	87.6*	31.3	0.7	-4.8	22.8	0.1
COc1ccccc1Cc1nc(-c2ccc(Br)o2)no1	90.0*	32.2	0.7	-10.2	1.7	0.1
Cc1ccc(C(C(=O)NC2CCCCC2)N(C(=O)c2csnn2)C2CCCC2)o1 (stereo unspecified)	36.6	32.4	0.7	-1.2	8.3	0.6
c1ccc2c(c1)nc(N1CCOCC1)c1c3ccccc3[nH]c21	15.2	15.4	0.8	-6.2	25.6	0.8
CCC(C)[C@H](NC(=O)Nc1cccc(OC)c1)C(=O)OC (stereo partly specified)	54.7*	11.1	0.9	8.2	-7.8	0.5
CCSc1nnc(-c2cccnc2)n1Cc1ccco1	0.1	0.0	1	-10.4	-5.0	1
Cc1cc2c(s1)CCCCC(=O)N2	5.2	-17.0	1.2	4.0	2.1	0.9
CC(NS(=O)(=O)c1ccc(OCC(=O)N2CCOCC2)cc1)c1ccccc1 (stereo unspecified)	·	·	·	-14.3	10.8	·
Cc1ccc(-n2ncc(-c3nnc(SCC(=O)NC4CCCC4)o3)c2N)cc1C	11.9	39.9	0.6	-1.3	16.0	0.9
OC1CCN(c2c3c(nc4cc(-c5cccc(F)c5)nn24)CCCC3)CC1	28.9	42.2	0.6	-0.2	87.5*	0.7
O=C(NNC(=S)Nc1ccccc1)c1cccc(Br)c1	66.2*	62.2*	0.4	-4.8	3.4	0.3
CC(C)C1Cc2c(sc3[nH]c(=S)n(Cc4ccccc4)c(=O)c23)CO1 (stereo unspecified)	4.4	76.9*	0.2	4.8	8.3	1
COC(=O)c1ccc(C(=O)OC)c(NC(=O)CCc2ccc(C)o2)c1	50.8*	37.1	0.6	-4.5	9.4	0.5
CC(=O)c1c(N2CCCC2)[nH]c(-c2ccccc2)nc1=S	51.2*	24.7	0.8	-3.1	3.9	0.5
CCn1c(SCC(=O)Nc2ccc(C(=O)OC)cc2)nnc1-c1cccs1	51.2*	37.9	0.6	-8.6	-5.0	0.5
CCOC(=O)C1=C(N)n2c(s/c(=C\c3cccs3)c2=O)=C(C(=O)OCC)C1c1cccs1 (stereo unspecified)	28.7	78.5*	0.2	14.8	5.2	0.7
O=C(Nc1nnc(CCc2ccccc2)s1)c1ccco1	26.6	25.8	0.7	2.1	27.5	0.7
O=C1CC(O)(C(F)(F)F)Oc2c1ccc1ccccc21 (stereo unspecified)	84.0*	96.2*	0	4.5	36.8*	0.2
CCOC(=O)CC(=O)CSc1ccc2nnc(-c3ccc(C)cc3)n2n1	14.5	54.9*	0.5	-3.3	8.2	0.9
CC(C)(C)NC(=O)c1cccc(NC(=O)CSc2ccccc2)c1	3.7	34.8	0.7	-1.6	4.8	1
Cc1cccc(C(=O)NCCc2csc(C)n2)c1	11.9	4.0	1	-0.6	1.4	0.9
CC(=O)Nc1cc(S(=O)(=O)Nc2ccccc2C)c(C)cc1C	51.0*	-32.4	1.3	-2.8	-2.1	0.5
Cc1nn(CC(O)CN2c3ccccc3Sc3ccccc32)c(C)c1Br (stereo unspecified)	88.6*	93.0*	0.1	-3.3	30.0	0.1
COc1ccccc1-n1c(SCC(=O)N2CCCCC2)nnc1-c1ccccc1O	26.7	34.9	0.7	3.2	13.7	0.7
O=S(CCc1ccncc1)Cc1ccccc1 (stereo unspecified)	84.9*	53.0*	0.5	-7.0	13.7	0.2
SMILES	CYP2C19 inh	CYP2C9 inhib	CYP2C9 act	PostGolgi yeast	PostGolgi ctrl	CYP2C19 activ
Cc1ncc(N=Nc2ccccc2)c(-c2ccccc2)n1	18.6	6.2	0.9	5.3	4.0	0.8
O=C(CSc1nnc(Cn2nnc3ccccc32)o1)N(Cc1ccc(F)cc1)c1ccccc1	31.7	59.0*	0.4	2.2	20.9	0.7
O=C(NC1CCCCCC1)C1CCCN(S(=O)(=O)c2cccs2)C1 (stereo unspecified)	0.9	76.7*	0.2	-1.3	15.0	1
c1ccc2c(CNCCN3CCOCC3)cccc2c1	26.0	12.9	0.9	-2.5	13.1	0.7
NNC(=O)c1nnn(-c2nonc2N)c1-c1cccs1	30.1	6.4	0.9	-0.3	3.5	0.7
O=C(CN(CCc1ccccc1)C(=O)CNS(=O)(=O)c1ccc(F)cc1)NCc1ccco1	72.8*	46.1	0.5	-1.1	7.1	0.3
O=C(c1nn(Cc2ccccc2)c(=O)c2ccccc12)N1CCc2ccccc2C1	32.7	40.3	0.6	-6.0	57.0*	0.7
COc1ccc(F)cc1S(=O)(=O)NC1CCCC1	80.1*	31.8	0.7	-3.3	4.3	0.2
Nc1nnc(SCC(=O)Nc2ccc3c(c2)OCCO3)s1	-12.5	5.8	0.9	1.1	1.1	1.1
CC(Oc1ccc(-c2nccc(-c3ccccn3)n2)cc1)C(=O)NN (stereo unspecified)	22.5	27.3	0.7	-7.3	-3.8	0.8
Cc1cccc(C(C)Nc2ccc([N+](=O)[O-])cn2)c1 (stereo unspecified)	48.8	74.8*	0.3	-9.5	8.1	0.5
CCOc1ccc(S(=O)(=O)Nc2ccc(F)cc2)c(C)c1C	100.1*	99.6*	0	-13.8	54.9*	0
CCOC(=O)CC(N)c1ccc(OC)cc1 (stereo unspecified)	6.1	-1.1	1	-1.6	6.1	0.9
N#Cc1cc(S(=O)(=O)c2ccccc2)c(N)[nH]c1=O	5.6	40.4	0.6	0.0	-5.3	0.9
CC(=O)N1CCc2cc(S(=O)(=O)CCC(=O)Nc3ccc4c(c3)OCCO4)ccc21	11.9	4.1	1	-1.3	2.5	0.9
CCOc1cc(C(=O)N2CCN(c3ccccc3)CC2)cc(OCC)c1OCC	16.1	-17.1	1.2	-1.4	-4.8	0.8
Cc1cc2c(C)ccc(C)c2nc1SCC(=O)c1cccs1	-2.4	54.8*	0.5	-0.5	7.1	1
CCOc1ccc(OCC)c(NC(=O)C2CCCN(S(=O)(=O)c3cnc[nH]3)C2)c1 (stereo unspecified)	44.1	79.2*	0.2	-16.1	8.3	0.6
OCCSc1nncn1/N=C/c1c[nH]c2ccccc12	13.6	29.7	0.7	7.6	5.1	0.9
CCc1ccc(NS(=O)(=O)c2cc(OC)ccc2OC)cc1	53.7*	68.5*	0.3	4.1	9.6	0.5
